Out of some 350,000 compounds screened, about 2,700 (0.77%) were called active. This excerpt belongs to a sample that is enriched for actives. Values without a mark were called inactive.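 The calls were made as follows: active = inhibition reaching at least a set limit at 20 µM in the primary screen (cut at about 59% in these data); inactive = the rest.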
The compounds below were run on glucose-6-phosphate dehydrogenase-6-phosphogluconolactonase (Plasmodium falciparum 3D7) (assay: PfG6PD enzyme inhibitors, primary screen, biochemical, fluorescence intensity, uHTS (AID 504690;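 also: 0% = DMSO wells with substrate and 100% = DMSO wells lacking glucose-6-phosphate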)). Details: PfGluPho enzyme, NADPH resazurin-diaphorase fluorescence; at 20 µM; active compounds read high.

First: CCN(CC)c1ccc(C(=O)c2cnc(/N=C/N(C)C)s2)cc1
Second: CCCCOP(=O)(c1ccc(N(C)C)cc1)C(O)c1cc(OC)ccc1OC (configuration not stated)
The inhibition of the first is higher: 11.6% for the first, 10.8% for the second.

Compared with CCOC(=O)N1CCN(C(=O)c2ccc3c(=O)n(CCc4ccc(OC)c(OC)c4)c(=O)[nH]c3c2)CC1, COc1ccc(COC(=O)c2ccc(Cl)c(S(=O)(=O)N3CCOCC3)c2)cc1F is higher in inhibition: 0.32% for the first, 20.9% for the second.

Compared with CCOC(=O)C1CCCN(CCSc2ccc(C)cc2)C1 (configuration not stated), COc1ccc(CN2CCCC(C(=O)N3CCCCC3)C2)cc1 (configuration not stated) is higher in inhibition: -1.97% for the first, 0.72% for the second.

Going from CC(C)C[C@H](NC(=O)N1CCn2c1nc1ccccc12)C(=O)NC1CC1 to O=C(O)C1CCN(C(=O)OCc2ccccc2)CC1, the inhibition rises from -6.34% to -0.22%.

Compared with NC1=CC(=O)C(=O)c2cccnc21, CC(=O)Nc1ccc(-c2cn3cccnc3n2)cc1 is lower in inhibition: 51.8% for the first, 2.85% for the second.

Compared with NC(=O)CN1CCCC1c1ccc2c(c1)OCCO2 (configuration not stated), CC1CCC2(CC1)NC(=O)N(CC(=O)c1ccc3c(c1)OCO3)C2=O (configuration not stated) is lower in inhibition: 7.24% for the first, 6.6% for the second.

Going from CCCCN1CC(C)(C)[C@H](CC(=O)Nc2ccc(Br)cc2)C1=O to CC(=O)Nc1ccc(NC(=O)CCN2C(=O)C3CC=CCC3C2=O)cc1 (configuration not stated), the inhibition falls from 21.2% to -13%.

First: O=C1OC[C@@H]2CCCN2C(=O)[C@H](CC(=O)N(CCO)Cc2ccccc2)C/C=C\CC[C@@H]1Cc1ccc(F)cc1
Second: O=C(CCN1C(=O)COc2ccccc21)NCCCN1CCN(c2ccc(F)cc2)CC1
The inhibition of the first is lower: -6.25% for the first, -3.8% for the second.

Going from CN1CCN(c2ccc(NC(=O)c3cc(Cl)c4c(c3)OCCO4)cc2)CC1 to COC(=O)c1ccc(N2CCOCC2)c(NC(=O)c2ccc3c(c2)OCCO3)c1, the inhibition rises from -0.01% to 9.1%.

Going from COc1ccc(C(=O)OC(C)C(=O)NC2CCCC2)cc1S(=O)(=O)N1CCOCC1 (configuration not stated) to CC(C)CCC(=O)Nc1cc(S(=O)(=O)N2CCOCC2)ccc1N1CCCC1, the inhibition rises from -8.93% to 10.5%.

First: O=C(NCc1cccc(CNC(=O)Nc2cccc(O)c2)c1)Nc1cccc(O)c1
Second: COc1cc(C(=O)NCc2ccncc2)cc(Br)c1OCc1ccccc1
The inhibition of the first is higher: 11% for the first, 10.8% for the second.

First: COc1cccc(NC(=O)Nc2ccc(F)cc2)c1
Second: CC(Oc1cccc(Cl)c1)C(=O)Nc1ccc(S(=O)(=O)Nc2ncccn2)cc1 (configuration not stated)
The inhibition of the first is higher: 30.6% for the first, -6.55% for the second.

Going from CC1CCCC(N2CCN(C(=O)c3ccc(F)cc3)CC2)C1 (configuration not stated) to O=C(O)C1CCCCC1C(=O)N1CCN(S(=O)(=O)c2ccc(F)cc2)CC1 (configuration not stated), the inhibition falls from 12.6% to -3.01%.

First: Cc1ccc(-c2cc(N)on2)cc1
Second: Cc1ccc(NC(=O)OCCNC(=O)c2ccncc2)cc1
The inhibition of the first is higher: 8.69% for the first, -14.7% for the second.

First: Cc1nc(=O)c(-c2ccccc2)c(C)n1-c1ccc(Br)cc1
Second: Cn1c(-c2sc3cc(C(F)(F)F)cnc3c2-c2ccccc2)n[nH]c1=S
The inhibition of the first is lower: -0.2% for the first, 27.8% for the second.

Compared with CS(=O)(=O)Nc1cccc(-c2cn3ccccc3n2)c1, CC1(c2ccccc2)NC(=O)N(CC(=O)N2CC(=O)Nc3ccccc32)C1=O (configuration not stated) is higher in inhibition: -10.9% for the first, 4.26% for the second.

First: COc1ccc(C(C)NC(=O)C2CCCC2)cc1 (configuration not stated)
Second: CC1(OC(=O)C2CCCC2)C(=O)C=C2C=C(c3ccc(C#N)cc3)OC=C2C1=O (configuration not stated)
The inhibition of the first is lower: -12.4% for the first, 23% for the second.

First: COc1ccccc1C(=O)N/C(=C/c1ccco1)C(=O)Nc1ccc(C(=O)O)cc1
Second: COc1ccc(S(=O)(=O)NCc2cccnc2)cc1NC(=O)c1ccc(C)cc1
The inhibition of the first is higher: 7.16% for the first, -3.1% for the second.

First: COCC(C)NC(=O)CSc1nc2nn(-c3ccccc3)c(=O)c-2c2n1CCCCC2 (configuration not stated)
Second: O=c1c2ccccc2nnn1CSc1nc2sc3c(c2c(=O)n1CC1CCCO1)CCC3 (configuration not stated)
The inhibition of the first is lower: -8.52% for the first, 13.2% for the second.

Compared with COCCNC(=O)CSc1nc(N)c(NC(=O)c2ccco2)c(=O)[nH]1, O=C(COC(=O)Cn1cnc2ccccc2c1=O)NCc1ccccc1Cl is higher in inhibition: 3.96% for the first, 11% for the second.

Going from CC(C)(C)c1ccc(C(=O)N2CCN(CCNC(=O)C(=O)Nc3ccc(F)cc3)CC2)cc1 to O=C(Nc1ccc(N2CCN(C(=O)c3ccccc3)CC2)c(Cl)c1)c1cccnc1, the inhibition rises from 0.45% to 17.8%.

Going from CC(Oc1ccc(F)cc1)C(=O)N1CCN(c2ncccn2)CC1 (configuration not stated) to CCN1CCN(c2ccc([N+](=O)[O-])cc2C(=O)c2ccc(Cl)cc2)CC1, the inhibition rises from 8.63% to 11.2%.

First: CCOC(=O)C1=C(C)c2ccccc2OC1C(=O)OCC (configuration not stated)
Second: CCOC(=O)C(=Cc1ccccc1OC)C(=O)OCC
The inhibition of the first is higher: 4.58% for the first, -10.6% for the second.

First: CCOC(=O)N1CCN(Cc2nc(Cc3cccc(C(F)(F)F)c3)no2)CC1
Second: O=C(NCCN1CCCC(O)C1)c1cc(COc2c(F)cccc2F)on1 (configuration not stated)
The inhibition of the first is higher: -8.4% for the first, -19.2% for the second.

Compared with O=C(OCc1cn([C@@H]2C[C@H](c3ccc(Cl)cc3)N(Cc3cccs3)C[C@H]2O)nn1)c1ccccc1, CC1(OC(=O)CCc2ccccc2)C(=O)C=C2C=C(c3ccc(C#N)cc3)N(CCc3ccccn3)C=C2C1=O (configuration not stated) is higher in inhibition: 11.3% for the first, 44.1% for the second.

Compared with CCN(C(=O)CSc1nnc(-c2ccc(OC(F)F)cc2)n1N)C1CCS(=O)(=O)C1 (configuration not stated), CCOc1ccc(NS(=O)(=O)c2ccc(C(=O)NCC3CCCO3)cc2)cc1 (configuration not stated) is higher in inhibition: -3.99% for the first, 9.67% for the second.

First: O=C(c1ccc(Br)o1)N(c1ccccn1)C1CCCCC1
Second: O=C(Nc1ccccc1C(=O)N1CCOCC1)C1CCC(=O)N1C1CCCC1 (configuration not stated)
The inhibition of the first is lower: -15.9% for the first, -1.14% for the second.

Compared with CC(=O)Nc1ccc(C=Cc2ccc([N+](=O)[O-])cc2)cc1, O=C(O)C(=Cc1ccc([N+](=O)[O-])cc1)CCc1ccccc1 is lower in inhibition: 14.2% for the first, -27.5% for the second.

Going from C[C@H]1CN([C@@H](C)CO)C(=O)c2cc(Br)cnc2O[C@H]1CN(C)S(=O)(=O)c1cccs1 to COCC(=O)N(C)C[C@H]1Oc2cc(Br)ccc2S(=O)(=O)N([C@H](C)CO)C[C@H]1C, the inhibition falls from 9.15% to -15.7%.

Compared with O=C(CCN1C(=O)c2ccncc2C1=O)Nc1cc(F)ccc1F, O=C(COC(=O)Cc1ccc(F)cc1)Nc1cc(S(=O)(=O)N2CCOCC2)ccc1N1CCCC1 is higher in inhibition: -12.6% for the first, -0.28% for the second.

Compared with O=C(O)C1CCN(c2ccc([N+](=O)[O-])cc2[N+](=O)[O-])CC1, O=C(O)C1CCCN1c1nc(Cl)ccc1[N+](=O)[O-] (configuration not stated) is higher in inhibition: -6.12% for the first, 26.3% for the second.

Going from CCN(CCCCOC(=O)c1ccc(OC)c(OC)c1)C(C)Cc1ccc(OC)cc1 (configuration not stated) to COc1ccccc1OCCC(=O)OCC(=O)NCc1ccccc1, the inhibition rises from -1.86% to 9.79%.

First: O=S(=O)(NC1CC1)c1ccc(F)c(F)c1
Second: CC1CCC(NS(=O)(=O)c2ccc3c(c2)n(C)c(=O)c(=O)n3C)CC1 (configuration not stated)
The inhibition of the first is higher: 1.75% for the first, -1.38% for the second.

Compared with C=C(C)C(=O)Nc1cccc(C2=NOC3(C2)C[C@H](C(N)=O)N(C(=O)C(c2ccccc2)c2ccccc2)C3)c1 (some centres not stated), CC(OC(=O)CCc1nc(=O)c2ccccc2n1C)C(=O)NCc1ccc2c(c1)OCO2 (configuration not stated) is higher in inhibition: -3.38% for the first, 5.1% for the second.

First: Cc1ccc(C(O)P(=O)(OC(C)C)c2ccc(N(C)C)cc2)cc1 (configuration not stated)
Second: CC(C)(C)n1ncc2c(=O)n(Cc3c(Cl)cccc3Br)cnc21
The inhibition of the first is lower: -15% for the first, -2.98% for the second.

First: S=C(Nc1cccnc1)Nc1ccccn1
Second: O=C(N/N=C/c1ccccn1)C12CC3CC(CC(C3)C1)C2
The inhibition of the first is higher: 7.51% for the first, -7.42% for the second.

First: CN1CCN(NC(=O)c2ccc(S(=O)(=O)N3CCCCCC3)cc2)CC1
Second: CCOc1ccc(S(=O)(=O)N2CCN(C(=S)NCC3CCCO3)CC2)cc1 (configuration not stated)
The inhibition of the first is lower: 5.23% for the first, 8.65% for the second.

CC[C@@H](C)[C@@H]1CN([C@@H](C)CN2CCC[C@H]2CN2C(N)=NC[C@H]2C(C)C)C(=N)N1CCc1ccc(Cl)c(Cl)c1 gave an inhibition of -10.9%.

Cc1coc2c(O)cc3c(c12)OC1(N2CCCCC2)C(=O)NCCCC31 (configuration not stated) was tested, and the inhibition was 101% (active).
With CN1CCN(c2ccc(NC(=O)c3ccc4c(c3)OCCO4)cc2Cl)CC1 the inhibition was 68.3% (active).
With COc1cccc(NC(=O)NCc2ccc(F)cc2)c1 the inhibition was 75.8% (active).
Cc1ccc(-c2cn3cc(C)ccc3n2)cc1 was tested, and the inhibition was 104% (active).
In the case of Cc1ccc2nc(-c3ccc(Br)cc3)cn2c1, the inhibition is reported as 91.8% (active).
For COCCNC(=O)Nc1ccc2nc(-c3ccco3)c(-c3ccco3)nc2c1, the inhibition was 66.8% (active).
C=C1c2cccc(OC)c2O[C@H](C(=O)OCC)[C@@H]1CCCCCC was tested, and the inhibition was 77.8% (active).
For Cn1c(-c2sccc2OCc2cccc(C(F)(F)F)c2)n[nH]c1=S, the inhibition was 65.3% (active).
With O=C1/C(=C\c2ccc([N+](=O)[O-])cc2)CS(=O)(=O)C/C1=C/c1ccc([N+](=O)[O-])cc1 the inhibition was 77.6% (active).
For COCCN1C=C2C(=O)C(C)(OC(=O)C3CCCC3)C(=O)C=C2C=C1c1ccsc1 (configuration not stated), the inhibition was 72.5% (active).
O=[N+]([O-])c1ccc(N2CCN(c3ccc(O)cc3)CC2)c(Cl)c1 was tested, and the inhibition was 61.5% (active).
For Cn1sc(=O)c2cc(S(=O)(=O)NC3CC3)ccc21, the inhibition was 66.3% (active).
For COc1cc(C(=S)NCc2ccccc2)cc(Br)c1O, the inhibition was 66.8% (active).
In the case of COCCNC(=S)Nc1cc(S(=O)(=O)N2CCOCC2)ccc1N1CCCCC1, the inhibition is reported as 76.4% (active).
With S=C(NN=Cc1ccccn1)Nc1ccccn1 the inhibition was 64% (active).
CCOc1ccc(-n2c(N)c(C(=O)NCC3CCCO3)sc2=S)cc1 (configuration not stated) was tested, and the inhibition was 67.6% (active).
In the case of Cn1c(CCC(=O)OCC(=O)NCc2ccccc2Cl)nc(=O)c2ccccc21, the inhibition is reported as 60.9% (active).

Reference: PubChem BioAssay AID504690 (Sanford-Burnham Center for Chemical Genomics, 2011)
